According to PubChem BioAssay (EPA / NIEHS):
The source made the active and inactive calls. The calls were made as follows: active = hit-call score of the fitted dose curve at least 0.9, where 1 is the maximum; inactive = score below 0.9.

Tests used:
[1] = ATG_CRE_CIS: Attagene CIS-FACTORIAL HepG2 Assay for human cAMP Responsive Element (CRE) binding protein 3 (AID 2282926); conditions: HepG2 CRE cis-reporter, Attagene multiplexed mRNA; actives raise or lower the signal
Summary of the method: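 Liver-derived HepG2, transfected with a CRE-containing reporter panel, exposed 24 h; transcript levels sized and quantified by capillary electrophoresis of labelled amplicons; signal changes either way referenced to vehicle.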

[2] = biological target: CCAAT/enhancer-binding protein beta (Homo sapiens) (UniProt P17676); test: ATG_C_EBP_CIS: Attagene CIS-FACTORIAL HepG2 Assay for human CCAAT/Enhancer Binding Protein (C/EBP) beta (AID 2282927); conditions: HepG2 Attagene cis-factorial transcription factor reporter; actives raise or lower the signal
Summary of the method: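 Following a 24 h incubation with test chemical, transfected HepG2 cells yielded RNA whose reporter transcripts were quantified by RT-PCR and fluorescent capillary electrophoresis, with DMSO serving as baseline for bidirectional fitting.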

[3] = ATG_CMV_CIS: Attagene CIS-FACTORIAL HepG2 Assay for human CMV (Internal Marker) (AID 2282928); conditions: HepG2 CMV promoter reporter, transcription factor profiling; actives raise or lower the signal;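 also: endpoint acts as a background internal control marker rather than a target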
Summary of the method: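 24 h chemical treatment, HepG2 with transient multi-reporter transfection; RNA → oligo(dT) RT → PCR → 6-FAM extension → HpaI digest → CE fluorescence. Bidirectional fit, DMSO negative control.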

[4] = biological target: Aryl hydrocarbon receptor (Homo sapiens) (UniProt P35869); test: ATG_Ahr_CIS: Attagene CIS-FACTORIAL HepG2 Assay for human Aryl Hydrocarbon Receptor (Ahr) (AID 2282930); conditions: HepG2 AhR cis-factorial reporter transcription; actives raise or lower the signal
Summary of the method: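 Values derive from bidirectional fitting against DMSO negative control. Underlying signal: cis-element reporter mRNA in transiently transfected HepG2, harvested 24 h post-dose and measured by RT-PCR plus capillary electrophoresis.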

[5] = ATG_AP_1_CIS: Attagene CIS-FACTORIAL HepG2 Assay for human Activator Protein 1 (AP-1) (AID 2282931); conditions: HepG2 Attagene cis-factorial AP-1 reporter mRNA; actives raise or lower the signal
Summary of the method: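 HepG2 cells transiently transfected with cis-element-driven multiplex reporter units; 24 h compound exposure. Reporter mRNA quantified by RT-PCR, FAM-labelled fragments resolved by capillary electrophoresis; bidirectional fit versus DMSO baseline.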

[6] = ATG_AP_2_CIS: Attagene CIS-FACTORIAL HepG2 Assay for human Activator Protein 2 (AP-2) (AID 2282932); conditions: HepG2 AP-2 cis-reporter, Attagene transcription factor profiling; actives raise or lower the signal
Summary of the method: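 Assay in transfected HepG2 with promoter-regulated reporters, 24 h incubation after dosing. Signal is reporter mRNA fluorescence (RT-PCR, capillary electrophoresis), analysed for both increases and decreases relative to DMSO controls.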

[7] = ATG_BRE_CIS: Attagene CIS-FACTORIAL HepG2 Assay for human Bone Morphogenetic Protein (BMP) Response Element (BRE) (AID 2282933); conditions: HepG2 BMP response element reporter, Attagene transcription factor profiling; actives raise or lower the signal
Summary of the method: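 Fluorescence-labelled reporter cDNA fragments, separated by capillary electrophoresis, gave the signal for this component of a 52-readout multiplex. HepG2 cells were transfected, exposed to chemicals for 24 h, and compared with DMSO using bidirectional fitting.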

[8] = biological target: Transcription factor E2F1 (Homo sapiens) (UniProt Q01094); test: ATG_E2F_CIS: Attagene CIS-FACTORIAL HepG2 Assay for human E2F Transcription Factor 1 (AID 2282935); conditions: HepG2 Attagene cis-reporter, E2F reporter RNA transcripts; actives raise or lower the signal
Summary of the method: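 In this cis-factorial format, endogenous factor activity drives transfected reporters in HepG2; transcripts collected at 24 h are quantified by fluorescence after RT-PCR and capillary separation.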

[9] = ATG_M_61_CIS: Attagene CIS-FACTORIAL HepG2 Assay for M61 Transcription Factor (Internal Marker) (AID 2282937); conditions: HepG2 Attagene CIS-FACTORIAL M61 internal marker reporter; actives raise or lower the signal
Summary of the method: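 HepG2 cells transiently transfected with cis-element-driven multiple reporter transcription units, dosed for 24 h. Reporter mRNA measured by RT-PCR, 6-FAM primer-extension labelling, HpaI digestion and capillary electrophoresis; bidirectional fit versus DMSO baseline.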

[10] = ATG_EGR_CIS: Attagene CIS-FACTORIAL HepG2 Assay for human Early Growth Response 1 (EGR1) (AID 2282938); conditions: HepG2 Attagene CIS-FACTORIAL EGR reporter mRNA; actives raise or lower the signal
Summary of the method: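 HepG2 cells transiently transfected with cis-promoter-driven multiplexed reporter transcription units; reporter mRNA measured 24 h after compound dosing by RT-PCR, 6-FAM primer extension, HpaI digestion and capillary electrophoresis. Bidirectional fit versus DMSO baseline.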

[11] = ATG_M_19_CIS: Attagene CIS-FACTORIAL HepG2 Assay for M19 Transcription Factor (Internal Marker) (AID 2282939); conditions: HepG2 Attagene CIS-FACTORIAL M19 internal marker reporter; actives raise or lower the signal
Summary of the method: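 HepG2, MRTU transient transfection, 24 h dosing. Total RNA → RT-PCR → 6-FAM primer extension → HpaI digest → CE fluorescence. Bidirectional curve fit, DMSO negative control.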

[12] = ATG_ERE_CIS: Attagene CIS-FACTORIAL HepG2 Assay for Estrogen Response Element (ERE) (AID 2282940); conditions: HepG2 ERE cis-reporter, Attagene RNA transcript; actives raise or lower the signal
Summary of the method: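 After a 24 h chemical treatment, RNA from reporter-transfected HepG2 cells is reverse-transcribed, PCR-amplified and fluorescently labelled. Fragments separated by capillary electrophoresis give reporter signal; DMSO serves as negative control.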

[13] = ATG_Ets_CIS: Attagene CIS-FACTORIAL HepG2 Assay for human Erythroblast Transformation Specific (ETS) (AID 2282941); conditions: HepG2 ETS cis-reporter transcription, actives raise or lower the signal
Summary of the method: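 Cis-regulated reporter mRNA induction in HepG2 (transient transfection), 24 h exposure, RT-PCR plus capillary electrophoresis detection; DMSO serves as negative control and baseline.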

[14] = biological target: Hepatocyte nuclear factor 3-beta (Homo sapiens) (UniProt Q9Y261); test: ATG_FoxA2_CIS: Attagene CIS-FACTORIAL HepG2 Assay for human Forkhead box A2 (FOXA2) (AID 2282942); conditions: HepG2 cis-reporter transcription factor activity, 24 h; actives raise or lower the signal
Summary of the method: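 HepG2 cells transiently transfected with multiple cis-regulated reporter transcription units, dosed for 24 h. Reporter mRNA measured by RT-PCR, 6-FAM labelling, HpaI digestion and capillary electrophoresis; bidirectional fitting against DMSO baseline.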

[15] = ATG_FoxO_CIS: Attagene CIS-FACTORIAL HepG2 Assay for human Forkhead box O (FoxO) (AID 2282943); conditions: HepG2 Attagene cis-reporter, FoxO element, mRNA; actives raise or lower the signal
Summary of the method: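 Values reflect reporter mRNA induction or loss in HepG2 cells 24 h post-dosing, fitted bidirectionally with DMSO as negative control and baseline. Detection used RT-PCR and fluorescence capillary electrophoresis.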

[16] = ATG_GATA_CIS: Attagene CIS-FACTORIAL HepG2 Assay for human GATA Binding Protein (AID 2282944); conditions: HepG2 GATA cis-element reporter, Attagene multiplex mRNA; actives raise or lower the signal
Summary of the method: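 Cells: HepG2, transiently transfected with cis-regulated reporter transcription units. Exposure: 24 h. Detection: RT-PCR plus capillary electrophoresis of FAM-labeled fragments. Analysis: bidirectional, DMSO as baseline.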

[17] = ATG_GLI_CIS: Attagene CIS-FACTORIAL HepG2 Assay for human Zinc Finger Protein GLI1 (AID 2282945); conditions: HepG2, Attagene cis-factorial reporter mRNA, GLI element; actives raise or lower the signal
Summary of the method: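 HepG2 cells transiently transfected with cis-promoter multiplexed reporter units report endogenous transcription factor activity. After 24 h chemical exposure, reporter mRNA was quantified by RT-PCR, 6-FAM labelling, HpaI digestion and capillary electrophoresis, with bidirectional fitting against DMSO.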

[18] = ATG_E_Box_CIS: Attagene CIS-FACTORIAL HepG2 Assay for human Enhancer Box (E-box) (AID 2282936); conditions: HepG2 E-box cis-reporter transcription, actives raise or lower the signal
Summary of the method: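 Measured 24 h post-dosing in HepG2 cells transfected with multiple cis-regulated reporter units, signal being reporter mRNA induction detected by fluorescent RT-PCR with capillary electrophoresis; gain or loss fitted against DMSO.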

[19] = ATG_DR4_LXR_CIS: Attagene CIS-FACTORIAL HepG2 Assay for human Liver X Receptor (LXR), DR4 submotif (AID 2282929); conditions: HepG2 Attagene DR4 cis-reporter, mRNA transcription; actives raise or lower the signal
Summary of the method: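 HepG2 cells transiently transfected with cis-promoter-driven multiplexed reporter units (DR4 element) were dosed for 24 h. Reporter mRNA was quantified by RT-PCR, fluorescent primer extension, HpaI digestion and capillary electrophoresis; bidirectional fitting versus DMSO baseline.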

[20] = biological target: Retinoic acid receptor alpha (Homo sapiens) (UniProt P10276); test: ATG_DR5_RAR_CIS: Attagene CIS-FACTORIAL HepG2 Assay for human Retinoic Acid Receptor Alpha (RARE), DR5 submotif (AID 2282934); conditions: HepG2 Attagene cis-factorial RARE DR5 reporter, mRNA; actives raise or lower the signal
Summary of the method: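 Endpoint fitted in both directions relative to DMSO as negative control. It reflects DR5 cis-element reporter mRNA induction in transiently transfected HepG2 cells, measured 24 h after dosing through RT-PCR and fluorescent capillary electrophoresis.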

Measured: AC50

Hepatocyte nuclear factor 3-beta (Homo sapiens), sequence (Q9Y261 whole entry, looked up): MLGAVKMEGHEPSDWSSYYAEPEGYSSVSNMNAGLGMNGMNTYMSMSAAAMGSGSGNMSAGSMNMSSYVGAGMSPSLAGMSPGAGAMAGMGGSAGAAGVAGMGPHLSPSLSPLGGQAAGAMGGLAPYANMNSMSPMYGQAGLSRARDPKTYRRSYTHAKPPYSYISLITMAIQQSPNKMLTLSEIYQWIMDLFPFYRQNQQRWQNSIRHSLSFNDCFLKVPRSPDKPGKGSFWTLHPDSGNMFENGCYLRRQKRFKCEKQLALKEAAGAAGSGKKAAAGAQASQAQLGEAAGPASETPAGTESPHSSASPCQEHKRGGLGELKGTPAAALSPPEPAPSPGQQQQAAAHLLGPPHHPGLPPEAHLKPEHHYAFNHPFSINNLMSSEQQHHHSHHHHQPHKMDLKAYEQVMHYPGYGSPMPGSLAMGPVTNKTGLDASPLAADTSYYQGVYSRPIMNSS
CCAAT/enhancer-binding protein beta (Homo sapiens), sequence (P17676 whole entry, looked up): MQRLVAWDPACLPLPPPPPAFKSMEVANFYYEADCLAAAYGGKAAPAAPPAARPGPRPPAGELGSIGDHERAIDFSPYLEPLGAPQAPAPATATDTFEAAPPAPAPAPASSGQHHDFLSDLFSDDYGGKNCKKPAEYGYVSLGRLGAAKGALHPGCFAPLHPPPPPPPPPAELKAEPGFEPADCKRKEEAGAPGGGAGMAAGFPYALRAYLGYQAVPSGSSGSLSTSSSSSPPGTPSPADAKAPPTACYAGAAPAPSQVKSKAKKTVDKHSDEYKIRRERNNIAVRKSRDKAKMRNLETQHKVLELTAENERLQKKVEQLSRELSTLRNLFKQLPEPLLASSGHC
Aryl hydrocarbon receptor (Homo sapiens), sequence (P35869 whole entry, looked up): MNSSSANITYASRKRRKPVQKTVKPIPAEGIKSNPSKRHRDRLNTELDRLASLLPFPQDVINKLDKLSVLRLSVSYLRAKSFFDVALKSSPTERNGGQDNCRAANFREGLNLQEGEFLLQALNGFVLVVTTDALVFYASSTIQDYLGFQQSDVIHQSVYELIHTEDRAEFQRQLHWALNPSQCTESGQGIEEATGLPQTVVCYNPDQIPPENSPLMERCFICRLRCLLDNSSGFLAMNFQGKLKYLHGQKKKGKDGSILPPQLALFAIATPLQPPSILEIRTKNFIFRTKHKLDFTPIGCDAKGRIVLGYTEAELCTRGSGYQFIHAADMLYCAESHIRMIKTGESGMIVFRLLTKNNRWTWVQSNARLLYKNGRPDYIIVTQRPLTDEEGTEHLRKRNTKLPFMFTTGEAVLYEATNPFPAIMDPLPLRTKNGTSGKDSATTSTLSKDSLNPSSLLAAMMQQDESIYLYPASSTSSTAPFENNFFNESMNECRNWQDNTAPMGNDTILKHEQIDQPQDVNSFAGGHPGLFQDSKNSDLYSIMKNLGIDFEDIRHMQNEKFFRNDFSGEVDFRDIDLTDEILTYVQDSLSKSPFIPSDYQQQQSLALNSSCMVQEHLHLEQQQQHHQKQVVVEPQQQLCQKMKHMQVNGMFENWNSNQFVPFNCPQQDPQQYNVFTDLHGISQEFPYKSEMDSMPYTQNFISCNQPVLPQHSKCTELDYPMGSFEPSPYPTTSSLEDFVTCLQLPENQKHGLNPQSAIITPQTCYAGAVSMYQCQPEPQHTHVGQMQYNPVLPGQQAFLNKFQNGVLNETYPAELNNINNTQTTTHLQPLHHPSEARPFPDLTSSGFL
Transcription factor E2F1 (Homo sapiens), sequence (Q01094 whole entry, looked up): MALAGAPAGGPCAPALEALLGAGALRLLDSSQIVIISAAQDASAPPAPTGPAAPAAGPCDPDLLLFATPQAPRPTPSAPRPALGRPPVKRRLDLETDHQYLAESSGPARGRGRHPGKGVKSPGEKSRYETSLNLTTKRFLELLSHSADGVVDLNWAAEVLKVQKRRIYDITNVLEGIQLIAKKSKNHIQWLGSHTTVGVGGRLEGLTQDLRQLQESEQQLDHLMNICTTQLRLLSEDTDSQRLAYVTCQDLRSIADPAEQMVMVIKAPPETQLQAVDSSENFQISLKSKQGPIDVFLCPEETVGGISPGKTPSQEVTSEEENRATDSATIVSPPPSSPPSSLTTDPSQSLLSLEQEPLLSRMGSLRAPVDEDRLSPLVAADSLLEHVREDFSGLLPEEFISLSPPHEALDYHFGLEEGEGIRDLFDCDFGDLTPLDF
Retinoic acid receptor alpha (Homo sapiens), sequence (P10276 whole entry, looked up): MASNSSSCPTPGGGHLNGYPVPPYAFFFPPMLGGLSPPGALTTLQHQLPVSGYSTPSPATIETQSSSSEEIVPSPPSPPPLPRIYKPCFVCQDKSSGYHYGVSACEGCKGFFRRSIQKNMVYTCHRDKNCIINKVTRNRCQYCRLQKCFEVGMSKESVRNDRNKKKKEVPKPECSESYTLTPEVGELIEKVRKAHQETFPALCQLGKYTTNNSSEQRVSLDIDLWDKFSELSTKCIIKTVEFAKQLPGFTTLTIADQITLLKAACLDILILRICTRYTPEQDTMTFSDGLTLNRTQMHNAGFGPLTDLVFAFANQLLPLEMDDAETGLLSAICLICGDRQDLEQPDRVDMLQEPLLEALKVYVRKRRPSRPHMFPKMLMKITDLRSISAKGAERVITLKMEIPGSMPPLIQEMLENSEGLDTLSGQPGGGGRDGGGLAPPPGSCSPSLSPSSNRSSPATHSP

CCCc1c(OCCCOc2ccc(OCC(=O)O)cc2)ccc(C(C)=O)c1O
active: [3] 64.1 µM | [7] 137 µM | [10] 31.8 µM | [12] 0.365 µM
not listed: [18] | [19] | [20]
inactive: all other assays above

Cc1ccc(Nc2ccc(O)c3c2C(=O)c2ccccc2C3=O)cc1
active: [18] 20.3 µM
not listed: [7] | [19] | [20]
inactive: all other assays above

C=C(C)C(=O)OCc1ccccc1
not listed: [5] | [7] | [9] | [20]
inactive: all other assays above

CC(C)OP(=O)(CP(=O)(OC(C)C)OC(C)C)OC(C)C
not listed: [9] | [19] | [20]
inactive: all other assays above

COc1cccc(OC)c1
not listed: [8] | [12] | [19] | [20]
inactive: all other assays above

CCCCCCC#CC(=O)OC
not listed: [12] | [19] | [20]
inactive: all other assays above

CC(=O)C(=O)O
not listed: [5] | [9] | [12] | [19]
inactive: all other assays above

CCCCCCCCCCCCOCCO
active: [3] 33.4 µM | [4] 33.4 µM | [5] 50.2 µM | [6] 57.4 µM | [18] 50.6 µM | [14] 47.6 µM | [15] 56.6 µM | [17] 60.7 µM
not listed: [12] | [19]
inactive: all other assays above
